Percent Effect data for 14 molecules are collected here from ChEMBL document CHEMBL3988442, “University of Dundee, Small-Polar-MMV Screening Library” (2021).

For some assays here: Entries with a potency or affinity are not part of this list.

What all share (set-up): scale not given: direction of the effect not stated beside the values
The target of test [1] is Protein translocase subunit SecA (Escherichia coli (strain K12)) (UniProt P10408). The experiment in a line: Assay to Identify E. coli SecA ATPase Inhibitors. Format: functional. To be noted: 30 µM.
Protein translocase subunit SecA (Escherichia coli (strain K12)), sequence (P10408 whole entry): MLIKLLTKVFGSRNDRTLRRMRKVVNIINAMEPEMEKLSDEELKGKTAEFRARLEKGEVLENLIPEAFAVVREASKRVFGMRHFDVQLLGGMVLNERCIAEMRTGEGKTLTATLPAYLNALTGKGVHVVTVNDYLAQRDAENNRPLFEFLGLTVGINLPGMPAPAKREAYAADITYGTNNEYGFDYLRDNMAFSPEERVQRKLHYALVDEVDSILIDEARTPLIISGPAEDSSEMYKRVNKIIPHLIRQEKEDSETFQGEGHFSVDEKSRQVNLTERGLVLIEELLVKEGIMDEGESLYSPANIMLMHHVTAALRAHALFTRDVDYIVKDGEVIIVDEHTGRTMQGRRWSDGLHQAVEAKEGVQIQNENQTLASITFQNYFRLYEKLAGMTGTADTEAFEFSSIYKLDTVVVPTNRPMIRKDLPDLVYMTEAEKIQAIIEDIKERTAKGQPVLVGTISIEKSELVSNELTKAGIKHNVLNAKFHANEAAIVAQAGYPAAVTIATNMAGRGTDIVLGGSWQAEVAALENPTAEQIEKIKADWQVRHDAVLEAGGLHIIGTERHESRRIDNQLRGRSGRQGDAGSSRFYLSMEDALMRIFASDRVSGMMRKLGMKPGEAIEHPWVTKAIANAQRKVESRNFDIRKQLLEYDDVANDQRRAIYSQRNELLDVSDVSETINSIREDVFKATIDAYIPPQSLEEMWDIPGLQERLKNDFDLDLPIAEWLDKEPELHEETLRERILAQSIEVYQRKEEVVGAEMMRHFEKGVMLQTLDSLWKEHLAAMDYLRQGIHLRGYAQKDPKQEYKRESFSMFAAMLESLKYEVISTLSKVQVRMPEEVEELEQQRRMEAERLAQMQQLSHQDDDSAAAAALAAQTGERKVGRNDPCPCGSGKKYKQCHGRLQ
Test [2] addresses T1, Ubiquitin-activating enzyme e1, putative (Leishmania donovani (strain BPK282A1)) (UniProt E9BSI1).
T1 sequence (whole entry): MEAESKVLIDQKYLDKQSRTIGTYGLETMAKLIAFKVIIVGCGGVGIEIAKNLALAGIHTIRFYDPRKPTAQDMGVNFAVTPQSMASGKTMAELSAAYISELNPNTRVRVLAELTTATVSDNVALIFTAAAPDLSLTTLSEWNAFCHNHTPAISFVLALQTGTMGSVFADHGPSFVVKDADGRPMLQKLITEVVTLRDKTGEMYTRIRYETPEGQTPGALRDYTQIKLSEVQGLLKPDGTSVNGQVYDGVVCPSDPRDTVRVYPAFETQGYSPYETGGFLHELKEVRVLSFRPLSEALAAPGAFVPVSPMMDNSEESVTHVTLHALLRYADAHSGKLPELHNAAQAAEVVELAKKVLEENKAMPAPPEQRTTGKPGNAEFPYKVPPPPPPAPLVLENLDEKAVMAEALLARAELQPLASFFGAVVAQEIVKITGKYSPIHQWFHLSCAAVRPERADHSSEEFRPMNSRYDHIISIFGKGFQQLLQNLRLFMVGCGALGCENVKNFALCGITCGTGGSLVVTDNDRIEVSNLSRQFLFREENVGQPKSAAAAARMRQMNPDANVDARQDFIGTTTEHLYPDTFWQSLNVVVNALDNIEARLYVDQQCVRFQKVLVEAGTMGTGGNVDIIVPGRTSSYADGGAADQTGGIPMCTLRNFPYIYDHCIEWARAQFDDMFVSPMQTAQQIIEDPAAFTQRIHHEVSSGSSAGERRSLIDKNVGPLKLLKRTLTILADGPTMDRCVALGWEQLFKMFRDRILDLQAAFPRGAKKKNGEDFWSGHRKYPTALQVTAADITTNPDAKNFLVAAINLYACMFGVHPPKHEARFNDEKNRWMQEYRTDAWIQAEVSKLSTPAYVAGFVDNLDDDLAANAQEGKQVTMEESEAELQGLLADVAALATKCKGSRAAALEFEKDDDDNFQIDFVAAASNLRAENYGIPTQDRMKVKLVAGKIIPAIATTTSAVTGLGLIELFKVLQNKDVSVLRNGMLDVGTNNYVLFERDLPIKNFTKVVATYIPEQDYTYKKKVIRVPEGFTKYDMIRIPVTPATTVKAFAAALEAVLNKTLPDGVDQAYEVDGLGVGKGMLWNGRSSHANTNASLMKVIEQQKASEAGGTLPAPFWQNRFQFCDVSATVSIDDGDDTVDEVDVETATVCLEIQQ
Put plainly: Leishmania donovani Ubiquitin Activating Enzyme (LdE1). To be noted: 30 µM. Format: functional.

Test [3] has as its target Sialic acid-binding Ig-like lectin 9 (Homo sapiens) (UniProt Q9Y336). The experiment in a line: Hs-Siglec9 ALPHAscreen SOP 20170721. To be noted: 10 µM. (Bead proximity is the source of the signal in Alpha formats.)
The subject of another test is Trypanosoma cruzi. The experiment in a line: Trypanosoma cruzi phosphomannomutase and mannose-1-phosphate guanylyltransferase assay. Format: functional. To be noted: 10 µM.
Test [4] addresses T2, Arginase-2, mitochondrial (Homo sapiens) (UniProt P78540).
T2 sequence (whole entry): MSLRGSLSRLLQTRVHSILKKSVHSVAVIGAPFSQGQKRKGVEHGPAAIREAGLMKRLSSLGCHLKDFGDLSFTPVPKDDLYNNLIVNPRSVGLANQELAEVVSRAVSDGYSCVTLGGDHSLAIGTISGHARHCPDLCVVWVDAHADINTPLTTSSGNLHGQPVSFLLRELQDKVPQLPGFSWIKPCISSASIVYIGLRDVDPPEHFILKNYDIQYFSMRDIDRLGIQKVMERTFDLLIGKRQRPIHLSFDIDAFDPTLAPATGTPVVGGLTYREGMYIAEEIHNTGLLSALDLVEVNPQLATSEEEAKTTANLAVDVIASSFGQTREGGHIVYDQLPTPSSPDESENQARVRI
Put plainly: in vitro enzyme assay to detect the production of urea directly proportional to the activity of Arginase II. Also: in the data most compounds retested in dose-response had high values. It counts as functional. Conditions: 33.3 µM.

The target in test [5] is T3, Proteasome subunit beta (Trypanosoma cruzi) (UniProt O96673).
T3 sequence (whole entry): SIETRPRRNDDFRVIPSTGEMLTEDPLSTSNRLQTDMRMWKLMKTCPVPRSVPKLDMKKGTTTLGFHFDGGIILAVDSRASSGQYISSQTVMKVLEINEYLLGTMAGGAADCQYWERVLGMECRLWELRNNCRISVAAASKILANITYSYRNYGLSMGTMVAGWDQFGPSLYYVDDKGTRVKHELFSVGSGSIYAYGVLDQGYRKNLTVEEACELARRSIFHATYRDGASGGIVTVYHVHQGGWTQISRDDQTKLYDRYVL
The experiment in a line: Trypanosoma cruzi proteasome chymotrypsin-like activity (TcProtChymo) assay. Also: in the data most compounds retested in dose-response had high values. Format: functional. Conditions: 9.37 µM.

The species named for another test is Homo sapiens. The experiment in a line: To identify inhibition of the IFN signalling (Jak-Stat) pathway via expression of an eGFP reporter gene under the control of an IFN-stimulated response element (ISRE) containing MxA promoter. Conditions: 30 µM. It counts as functional.
The target in test [6] is T4, Tyrosyl-tRNA synthetase, putative (Trypanosoma cruzi (strain CL Brener)) (UniProt Q4DSP6).
T4 sequence (whole entry): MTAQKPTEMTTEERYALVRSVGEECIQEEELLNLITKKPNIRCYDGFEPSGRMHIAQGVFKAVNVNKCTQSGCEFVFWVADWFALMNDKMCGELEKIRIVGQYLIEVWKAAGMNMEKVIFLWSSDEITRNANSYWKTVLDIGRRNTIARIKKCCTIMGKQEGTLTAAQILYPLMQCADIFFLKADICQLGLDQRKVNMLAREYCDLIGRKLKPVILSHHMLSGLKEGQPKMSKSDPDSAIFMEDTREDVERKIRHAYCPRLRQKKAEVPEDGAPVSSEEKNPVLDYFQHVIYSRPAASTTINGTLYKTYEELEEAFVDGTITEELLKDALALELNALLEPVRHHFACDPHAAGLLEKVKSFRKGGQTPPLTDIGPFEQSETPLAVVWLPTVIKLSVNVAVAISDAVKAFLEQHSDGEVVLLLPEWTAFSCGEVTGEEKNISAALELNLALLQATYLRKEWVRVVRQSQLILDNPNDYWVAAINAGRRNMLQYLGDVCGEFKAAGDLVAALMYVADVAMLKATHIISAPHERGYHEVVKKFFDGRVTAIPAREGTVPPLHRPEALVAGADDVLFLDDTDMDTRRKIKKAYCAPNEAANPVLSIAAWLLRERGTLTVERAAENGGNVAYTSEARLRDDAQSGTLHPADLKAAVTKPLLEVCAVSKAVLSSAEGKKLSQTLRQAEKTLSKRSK
Put plainly: Trypanosoma cruzi tyrosyl tRNA synthetase (TcYRS) _High Tyrosine SOP. Also: in the data most compounds retested in dose-response had high values. It counts as functional. To be noted: 30 µM.

Test [7] addresses T4, Tyrosyl-tRNA synthetase, putative (Trypanosoma cruzi (strain CL Brener)). The experiment in a line: Trypanosoma cruzi tyrosyl tRNA synthetase (TcYRS) SOP. Format: functional. Conditions: 30 µM.
Test [8] has as its target Chromo domain-containing protein 1 (Saccharomyces cerevisiae (strain ATCC 204508 / S288c) (Baker's yeast)) (UniProt P32657). Put plainly: ScCHD-1 Enzyme Inhibition Assay. Also: in the data most compounds retested in dose-response had high values. It counts as functional. Conditions: 30 µM.

Chromo domain-containing protein 1 (Saccharomyces cerevisiae (strain ATCC 204508 / S288c) (Baker's yeast)), sequence (P32657 whole entry, the tested form may be a part): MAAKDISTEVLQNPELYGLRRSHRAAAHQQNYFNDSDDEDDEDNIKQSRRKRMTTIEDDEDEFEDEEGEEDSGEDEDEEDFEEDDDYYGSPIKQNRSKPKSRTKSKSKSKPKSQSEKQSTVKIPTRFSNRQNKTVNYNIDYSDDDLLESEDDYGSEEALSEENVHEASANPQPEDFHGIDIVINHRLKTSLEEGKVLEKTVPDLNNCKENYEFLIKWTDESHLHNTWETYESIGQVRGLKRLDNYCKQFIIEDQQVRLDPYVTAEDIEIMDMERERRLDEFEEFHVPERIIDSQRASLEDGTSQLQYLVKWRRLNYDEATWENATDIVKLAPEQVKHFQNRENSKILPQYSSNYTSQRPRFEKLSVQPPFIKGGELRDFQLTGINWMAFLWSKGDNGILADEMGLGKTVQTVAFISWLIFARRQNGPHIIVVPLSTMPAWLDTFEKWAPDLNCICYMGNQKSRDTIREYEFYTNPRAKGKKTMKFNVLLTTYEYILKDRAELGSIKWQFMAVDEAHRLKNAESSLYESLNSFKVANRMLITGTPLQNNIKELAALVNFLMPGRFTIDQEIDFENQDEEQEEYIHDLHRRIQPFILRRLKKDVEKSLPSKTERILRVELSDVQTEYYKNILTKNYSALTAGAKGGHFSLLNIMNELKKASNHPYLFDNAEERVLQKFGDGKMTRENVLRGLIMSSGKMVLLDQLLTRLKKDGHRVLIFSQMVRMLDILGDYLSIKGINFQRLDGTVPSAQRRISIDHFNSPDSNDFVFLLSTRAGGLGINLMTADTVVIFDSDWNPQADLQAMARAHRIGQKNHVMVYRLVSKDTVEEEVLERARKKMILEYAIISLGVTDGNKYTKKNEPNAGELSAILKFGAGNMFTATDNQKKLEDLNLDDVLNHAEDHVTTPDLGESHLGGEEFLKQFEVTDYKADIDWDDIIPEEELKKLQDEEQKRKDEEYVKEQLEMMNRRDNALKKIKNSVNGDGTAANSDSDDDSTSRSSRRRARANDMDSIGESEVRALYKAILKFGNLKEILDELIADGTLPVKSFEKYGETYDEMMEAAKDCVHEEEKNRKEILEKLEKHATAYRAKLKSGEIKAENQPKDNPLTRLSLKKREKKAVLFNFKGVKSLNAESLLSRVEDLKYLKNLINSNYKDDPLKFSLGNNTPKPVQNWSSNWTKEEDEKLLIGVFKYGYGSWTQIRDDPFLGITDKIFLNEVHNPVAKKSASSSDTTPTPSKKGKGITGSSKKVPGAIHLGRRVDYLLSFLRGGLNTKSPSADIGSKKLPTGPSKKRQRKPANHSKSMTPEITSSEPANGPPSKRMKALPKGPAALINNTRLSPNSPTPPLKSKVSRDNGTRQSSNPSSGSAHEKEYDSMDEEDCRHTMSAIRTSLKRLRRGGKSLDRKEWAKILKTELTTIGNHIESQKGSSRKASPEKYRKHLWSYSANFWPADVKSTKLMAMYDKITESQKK
Sialic acid-binding Ig-like lectin 9 (Homo sapiens), sequence (Q9Y336 whole entry): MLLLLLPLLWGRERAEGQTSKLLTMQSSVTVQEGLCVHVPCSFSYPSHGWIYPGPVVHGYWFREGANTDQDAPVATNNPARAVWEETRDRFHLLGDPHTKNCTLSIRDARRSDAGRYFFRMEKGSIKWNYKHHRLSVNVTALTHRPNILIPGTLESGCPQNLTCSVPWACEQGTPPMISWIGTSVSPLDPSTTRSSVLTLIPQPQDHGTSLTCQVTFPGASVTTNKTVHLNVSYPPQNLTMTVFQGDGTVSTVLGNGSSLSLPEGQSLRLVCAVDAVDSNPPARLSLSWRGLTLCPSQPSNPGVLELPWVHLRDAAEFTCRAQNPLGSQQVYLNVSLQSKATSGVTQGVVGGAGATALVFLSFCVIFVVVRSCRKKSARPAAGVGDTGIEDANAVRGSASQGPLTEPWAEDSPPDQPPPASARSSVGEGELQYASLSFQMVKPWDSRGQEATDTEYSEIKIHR

In the case of `CN(c1ccncn1)C1CC2(CCN(C(=O)c3ccsc3)C2)C1` (stereo not given), the Percent Effect in test [1] was -2.12%; in test [2], 22.7%; in test [3], 0.226%; in the test with Trypanosoma cruzi, 3.55%; in test [4] it was -4.42%; in test [5], 17.2%. Also, the Percent Effect is 11.8% in the test listed under Homo sapiens, 0% in test [6], 17.5% in [7] and -21.9% in [8].
Consider `CC(C)NC(=O)N1C[C@H]2C[C@H](C(=O)NCc3ccccc3)[C@@H](C1)O2`, for which the Percent Effect in test [1] was -5.17%; in test [2], -103%; in [3] it was -0.747%; with Trypanosoma cruzi, -5.16%; in test [4] it was -5.67%; in [5], 8.74%. Moreover, the Percent Effect in the test filed under Homo sapiens is 8.32%; in test [6], 3.68%; in test [7] it was 7.69%; in test [8], 3.3%.
As to `Cn1cc(CN2CCOCC3(C2)CN(c2ccccc2)C(=O)CO3)cn1` (stereo not given), the Percent Effect in test [1] is -5.71%; in test [2] it was 9.09%; in [3] it was -4.81%; in the test on Trypanosoma cruzi, -1.85%; in test [4] it was 0%; in [5], 5.03%. Besides, the Percent Effect is -7.25% in the test filed under Homo sapiens, 6.84% in test [6], 10.3% in [7] and -1.15% in test [8].
Turning to `Cc1noc(C2CCN(Cc3cc(=O)n(C)c(=O)n3C)CC2)n1`, the Percent Effect in test [1] was -4.76%; in [2] it was 16%; in test [3] it was 3.89%; in the test on Trypanosoma cruzi it was 0.602%; in test [4], 0%; in test [5] it was 13.2%. The Percent Effect is 15.2% in the test listed under Homo sapiens, 3.68% in test [6], 12.8% in test [7] and -9.16% in [8].
With `O=C(NCC1CC1)C1CCC2(CCN(C(=O)c3ccccn3)CC2)O1` (stereo not given), the Percent Effect in test [1] is -3.07%; in test [2], 1.3%; in test [3], -0.0517%; with Trypanosoma cruzi it was -2.44%; in test [4], 2.74%; in [5], -2.66%. The Percent Effect in the test listed under Homo sapiens was 9.93%; in [6] it was -4.83%; in [7], -10%; in test [8], -4.71%.
As to `COc1ccc(C2CC(=O)Nc3c2cnn3C)cc1` (stereo not given), the Percent Effect in test [1] was -6.08%; in test [2], 2.7%; in test [3] it was -3.92%; with Trypanosoma cruzi, -9.99%; in test [4] it was -5.94%; in test [5], 8.39%. In addition, the Percent Effect in the test filed under Homo sapiens was 39.8%; in test [6] it was -0.532%; in [7], 4.88%; in test [8], -3.56%.
As to `O=C(c1ccc(F)cc1F)N1CC[C@H](O)[C@@H](N2CCOCC2)CC1`, the Percent Effect in test [1] was -1.33%; in [2], 6.67%; in test [3] it was 3.3%; in the test on Trypanosoma cruzi it was -1.58%; in [4], 3.98%; in test [5], 3.94%. Besides, the Percent Effect was 12.8% in the test filed under Homo sapiens, 2.12% in [6], 7.5% in test [7] and -18.1% in test [8].
Regarding `CC(C)N1CCO[C@H]2CN(C(=O)c3ccc(N(C)C)cc3)C[C@H]21`, the Percent Effect was -3.12% in [1]; 1.3% in [2]; -9.38% in [3]; -6.13% in the test on Trypanosoma cruzi; 3.64% in [4]; 15.6% in [5]. Further, the Percent Effect in the test listed under Homo sapiens was 4.68%; in test [6] it was 8.95%; in [7] it was 12.8%; in test [8] it was -3.55%.
Regarding `Cn1cc(NC(=O)N2CCC(NS(C)(=O)=O)CC2)ccc1=O`, the Percent Effect was 1.1% in test [1]; 48.7% in test [2]; 0.0157% in test [3]; -2.54% with Trypanosoma cruzi; 13.9% in test [4]; 1.11% in test [5]. Moreover, the Percent Effect is 18.1% in the test filed under Homo sapiens, -9.09% in [6], -13.2% in test [7] and -0.842% in [8].
Take `O=C(O)c1cc(-c2cccnc2)cc(S(=O)(=O)N2CCCCCC2)c1`: the Percent Effect in [1] is -7.1%; in test [2] it was 5.41%; in [3] it was 3.44%; in the test with Trypanosoma cruzi, -3.4%; in test [4], 0.35%; in test [5], 12.7%. The Percent Effect in the test listed under Homo sapiens was 8.29%; in [6], 5.85%; in [7], -2.44%; in test [8] it was -1.87%.
Regarding `CCc1noc(C(C)N2CCN(Cc3nnc(C4CC4)o3)CC2)n1` (stereo not given), the Percent Effect was -3.4% in [1]; 2.67% in [2]; -2.35% in test [3]; 0.402% in the test with Trypanosoma cruzi; -1.77% in [4]; -3.31% in test [5]. The Percent Effect was -5.04% in the test filed under Homo sapiens, 0.526% in test [6], 0% in test [7] and -5.5% in [8].
With `Cc1c(F)cc(C(=O)O)cc1S(=O)(=O)Nc1cccc(C(F)F)c1`, the Percent Effect in [1] is -2.31%; in [2] it was -2.56%; in [3] it was 2.65%; in the test with Trypanosoma cruzi it was 1.03%; in [4] it was 0.41%; in test [5] it was 6.23%. Also, the Percent Effect in the test listed under Homo sapiens was 11.6%; in test [6], -1.44%; in test [7] it was -3.61%; in [8] it was -0.222%.
For `Cn1ncc(NCc2cccc(COC(C)(C)C)c2)c(Cl)c1=O`, the Percent Effect in test [1] was -2.67%; in test [2] it was 8%; in test [3] it was 4.11%; in the test on Trypanosoma cruzi, 1.81%; in test [4], 5.32%; in test [5] it was 3.31%. Further, the Percent Effect in the test filed under Homo sapiens is 49.3%; in test [6] it was 2.63%; in test [7] it was 10.3%; in [8] it was -8.54%.
On to `Cc1nc(C2CCN(C(=O)CO)CC2)cc(N2CCOCC2)n1`, for which the Percent Effect in [1] is -2.95%; in test [2], 8.11%; in test [3], 8.92%; in the test with Trypanosoma cruzi, 8.05%; in test [4], 22%; in test [5], 8.22%. The Percent Effect in the test filed under Homo sapiens is -12.6%; in test [6] it was 6.92%; in test [7], 17.1%; in test [8], 0.691%.
